bovine MsrA act: bovine methionine sulfoxide reductase A activation; purified bovine MsrA, absorbance read-out; activation, % at 10.6 µM; actives 0.3% (n = 360,000); in the data active = activation above about 7.5%
sPLA2-III inh: Inhibits HGIII-sPLA2 liposome hydrolysis, primary screen. Q9NZ20. QFRET BODIPY PC-A2 liposome hydrolysis, fluorescence. inhibition, % at 12.2 µM. actives 0.56% (n = 370,000);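 active = inhibition above mean plus 3 SD of compounds lying within the high and low control bounds, cut at about 19% in these data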
Target sequence (Q9NZ20 whole entry, looked up): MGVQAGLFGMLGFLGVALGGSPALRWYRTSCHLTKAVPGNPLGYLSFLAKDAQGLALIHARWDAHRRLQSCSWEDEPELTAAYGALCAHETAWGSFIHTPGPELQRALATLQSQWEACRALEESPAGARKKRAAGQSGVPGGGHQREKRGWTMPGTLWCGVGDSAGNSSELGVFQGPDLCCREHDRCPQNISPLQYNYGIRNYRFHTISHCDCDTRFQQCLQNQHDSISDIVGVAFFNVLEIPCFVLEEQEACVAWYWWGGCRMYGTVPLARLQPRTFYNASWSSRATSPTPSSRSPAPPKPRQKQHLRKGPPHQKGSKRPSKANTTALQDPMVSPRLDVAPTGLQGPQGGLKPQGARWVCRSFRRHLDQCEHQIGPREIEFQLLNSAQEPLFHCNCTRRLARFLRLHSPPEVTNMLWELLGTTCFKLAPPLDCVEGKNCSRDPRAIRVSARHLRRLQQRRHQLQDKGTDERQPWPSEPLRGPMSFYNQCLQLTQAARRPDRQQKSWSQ
MsrA inh: inhibits bovine methionine sulfoxide reductase A; purified bovine MsrA, absorbance read-out; inhibition, % at 15.5 µM; actives 0.75% (n = 360,000); AID 651718; in the data active = inhibition above about 4.5%
rCAG binder: binds r(CAG) RNA repeats; actives 1.3% (n = 370,000); inhibition, % at 3 µM; r(CAG) RNA repeat, TO-PRO-1 dye displacement fluorescence;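 active = inhibition above the plate cutoff, the mean of all test compounds on that plate plus 3 SD, cut at about 35% in these data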;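 also: higher means more dye released from RNA so lower well fluorescence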
rCAG bind conf: r(CAG) RNA repeat binding, confirmation; shares compounds with rCAG binder; TO-PRO-1 dye displacement fluorescence; inhibition, % at 3 µM; actives 70% (n = 4,300); AID 652065;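 active = inhibition above a per-plate cutoff, the mean inhibition of sample wells plus 3 SD, cut at about 35% in these data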;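 also: loss of TO-PRO-1 fluorescence as compound displaces dye from 1x1 AA loop RNA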
dCAG dye counter: counter-screen for rCAG RNA binders: DNA CAG dye complex inhibitors. d(CAG) DNA oligo TO-PRO-1 dye displacement, fluorescence. actives 94% (n = 4,300). shares compounds with rCAG binder. inhibition, % at 3 µM;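 active = inhibition above its plate's cutoff, the mean test-well inhibition plus 3 SD, cut at about 4.8% in these data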;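 also: hits displace the dye from DNA and so lower well fluorescence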
Hits are given with their value; . = inactive; / = not tested or not shown. An excerpt weighted towards active compounds, which were near 2.8% of everything screened.

SMILES	bovine MsrA act	sPLA2-III inh	MsrA inh	rCAG binder	rCAG bind conf	dCAG dye counter
CCN(CC)C(=O)COc1ccc2c3c(c(=O)oc2c1C)CCCC3	.	.	.	.	/	/
OC[C@H]1OC(O)[C@H](O)[C@@H]1O (stereo partly drawn)	.	.	.	.	/	/
CCOC(=O)C1CCCN(C(=O)c2ccccc2NS(=O)(=O)c2ccc(F)cc2)C1 (stereo not drawn)	.	.	.	.	/	/
CCOC(=O)C1CCCN(C/C(O)=C(\C#N)c2nc(-c3ccc(Cl)cc3)cs2)C1 (stereo not drawn)	.	.	.	35	58	17
COc1cc(/C=C/C(=O)c2ccc(NS(=O)(=O)c3ccc(C)cc3)cc2)ccc1OC(F)F	.	.	.	.	/	/
O=C(O)CC1(CC(=O)Nc2ccc3c(c2)C(=O)OC3)CCCCC1	.	.	.	.	/	/
Cc1ccsc1/C=N/n1c(-c2ccccc2)n[nH]c1=S	.	.	.	.	/	/
CCN=C1S/C(=C\c2cn(CC)c3ccccc23)C(=O)N1CC	.	.	.	.	/	/
COc1cccc(/C=N/NC(=O)c2ccncc2)c1OC(=O)c1ccc(Br)cc1	.	/	/	/	/	/
COc1ccc(-n2c(C)c(C(=O)O)c3cc(OC)c4ccccc4c32)cc1	.	.	.	.	/	/
COc1cccc2sc(Nc3nnc(-c4ccccc4Cl)o3)nc12	.	.	.	45.8	44.1	14.3
CC(=O)NNc1cc(C)nc(N)n1	.	.	.	65.9	.	.
Cc1ccc(S(=O)(=O)NC(=O)C2(C)CCN2C(=O)Cc2ccc(Cl)cc2Cl)cc1 (stereo not drawn)	.	.	.	.	/	/
COc1cccc(C2CCCN2Cc2nc(CC3CC3)no2)c1 (stereo not drawn)	.	.	.	.	/	/
NC(=O)c1ccc(NC(=O)CSc2nnc(C3CCCCC3)n2N)cc1	.	.	.	.	/	/
CN(c1ccccc1)c1ccc(/C=C(\C#N)c2nnc3n2CCCCC3)cc1[N+](=O)[O-]	.	.	.	.	/	/
COc1ccc(OC)c(C2Nc3c(Cl)ccc(C(=O)O)c3C3C=CCC32)c1 (stereo not drawn)	.	.	.	50	.	7.1
O=C1CC(SC(=S)C2CCCC2=O)C(=O)N1 (stereo not drawn)	.	.	.	.	/	/
CCc1cc(Cn2nc(-c3ccccc3)cc2C(=O)NCc2cccc(C(F)(F)F)c2)on1	.	.	.	.	/	/
CCOC(=O)C1=C(N)n2c(s/c(=C\c3ccco3)c2=O)=C(C(=O)OC(C)C)C1c1ccco1 (stereo not drawn)	.	.	.	40.4	.	7.1
CC1(c2ccccc2)CC(c2ccccc2)=C(C#N)C(=O)N1 (stereo not drawn)	.	.	.	.	/	/
O=C(O)C1CCN(C(=O)c2ccccc2N2C(=O)[C@@H]3Cc4c([nH]c5ccccc45)C(c4cccc(Cl)c4)N3C2=O)CC1 (stereo partly drawn)	.	.	.	38.4	47.1	14.2
CSc1ccccc1NC(=O)c1ccc(N2CC3CC(C2)c2cccc(=O)n2C3)c(NC(=O)c2cccnc2)c1 (stereo not drawn)	.	.	.	.	/	/
c1ccc(OCc2cc(-c3ccccc3)no2)cc1	.	.	.	.	/	/
COc1ccc(C(=O)CCC(=O)Nc2cccc(Cl)c2)cc1	.	.	.	.	/	/
SMILES	bovine MsrA act	sPLA2-III inh	MsrA inh	rCAG binder	rCAG bind conf	dCAG dye counter
CN1/C(=C\C=Nc2ccc3ccccc3c2)C(C)(C)c2ccccc21	.	/	/	/	/	/
Cc1ccc(S(=O)(=O)N(C(=O)c2ccco2)c2cc3sc(=O)oc3c3ccccc23)cc1	.	.	.	87.7	40.1	17.3
COc1ccc(CNC(=O)c2ccc(Cl)c(S(=O)(=O)N3CCCCCC3)c2)cc1	.	.	.	.	/	/
Cc1c2c(n3c(nc4ccccc43)c1C#N)N(CCN(C)C)CC2	.	.	.	.	/	/
O=C1NC(c2cc(Cl)cc([N+](=O)[O-])c2O)Nc2ccccc21 (stereo not drawn)	.	.	.	35	80	45
CN(C)c1ccc(-c2noc(C3CCN(S(=O)(=O)c4cccc(C(=O)O)c4)CC3)n2)cc1	.	.	.	65	68	32
Cc1cccc(N(CC(=O)N/N=C/c2ccc(C(=O)O)cc2)S(=O)(=O)c2ccccc2)c1C	.	.	.	48.8	.	10.6
Cc1noc(NS(=O)(=O)c2ccc(NC(=O)CSc3nc4c(cc3C#N)CCCCC4)cc2)c1C	.	.	.	41.7	.	8.2
COc1ccc(OC)c(C(=O)c2c(C)oc3cc([N+](=O)[O-])c(O)c([N+](=O)[O-])c23)c1	.	.	.	35	.	.
NC(=S)NN=C1c2cc(S(=O)(=O)N3CCOCC3)ccc2-c2ccc(S(=O)(=O)N3CCOCC3)cc21	.	.	.	35.1	46.2	19.7
Cc1cccc(NS(=O)(=O)c2nnc(NC(=O)c3ccc(C)c(C)c3)s2)c1	.	.	.	40.9	36.7	14.5
C/C=C1\NC(=O)[C@H](C)NC(=O)[C@@H](NC(=O)[C@@H](Cc2ccc(O)cc2)NC(=O)[C@@H](NC(=O)/C(C)=C/C)C(C)C)[C@@H](C)OC(=O)[C@H](CCCCc2ccc(O)cc2)NC(=O)[C@@H](CCC(=O)O)NC1=O	.	.	.	36	.	6.7
Cn1c(=O)c2c(-c3ccccc3)n(-c3cc(Cl)c([N+](=O)[O-])cc3O)cc2n(C)c1=O	.	.	.	43	42	11
COc1nccnc1NS(=O)(=O)c1ccc(NC(=S)NC(=O)/C=C/c2ccc(F)cc2)cc1	.	.	.	71	59	24
CC1=Nc2ccc(C)cc2/C1=C/c1c(N)n2c(S(=O)(=O)C(C)C)nsc2nc1=O	.	.	.	80.2	75.4	37.4
Cc1nc(SC(C)C(=O)Nc2cccc(C(F)(F)F)c2)c2c(C)c(C(=O)O)sc2n1 (stereo not drawn)	.	.	.	37	60	21
OC1(CNCc2cn[nH]c2-c2cc3ccccc3o2)CCCCC1	.	.	.	.	/	/
O=C(O)c1cc(NS(=O)(=O)c2ccc(F)cc2)cc(NS(=O)(=O)c2ccc(F)cc2)c1	.	.	.	.	/	/
COc1cc(C2C(C#N)=C(N)Oc3c2ccc2ccccc32)ccc1OCC(=O)Nc1ccc(C)cc1 (stereo not drawn)	.	.	.	37.6	.	13.2
CC1CCC/C=C/C(=O)c2c(O)cc(O)cc2CC(=O)O1 (stereo not drawn)	.	.	.	.	/	/
OC1(CN2CCOCC2)C2CN3CCN(C2)CC1(c1ccccc1)C3 (stereo not drawn)	.	.	.	.	/	/
COc1ccc(C(=O)N/C(=C\c2cn(S(=O)(=O)N(C)C)c3ccccc23)C(=O)NCCN2CCOCC2)cc1OC	.	.	.	.	/	/
COc1cccc2sc(Nc3nc(-c4ccncc4)cs3)nc12	.	.	.	38.3	.	13.8
NC(=O)NC(CC(=O)N1CCc2ccccc2C1)c1ccc(Cl)cc1 (stereo not drawn)	.	.	.	.	/	/
Cc1ccc(C(=O)O)cc1NC(=S)NC(=O)c1ccc(-c2ccccc2)cc1	.	.	.	54.9	67.1	19.9
O=C(Nc1c(C(=O)O)[nH]c2ccc(F)cc12)c1cccc(C(F)(F)F)c1	.	.	.	63.0	38.8	8.8
COc1ccccc1NC(=O)CNC(=O)CC12CC3CC(CC(C3)C1)C2	.	.	.	.	/	/
